Screening data from PubChem BioAssay.
PTHR1 agonist = agonists of human PTHR1 parathyroid hormone receptor. Q03431. HEK293 GP2 PTHR1 cells, GloSensor cAMP luminescence, 1 h. Potency, µM (top dose mostly 115 µM), for the others: top-dose activation, hits mostly activators. 410,000 tested, 0.075% active; note: nearly all actives have a fitted effect of over 55% in size
Target sequence (Q03431 whole entry, looked up): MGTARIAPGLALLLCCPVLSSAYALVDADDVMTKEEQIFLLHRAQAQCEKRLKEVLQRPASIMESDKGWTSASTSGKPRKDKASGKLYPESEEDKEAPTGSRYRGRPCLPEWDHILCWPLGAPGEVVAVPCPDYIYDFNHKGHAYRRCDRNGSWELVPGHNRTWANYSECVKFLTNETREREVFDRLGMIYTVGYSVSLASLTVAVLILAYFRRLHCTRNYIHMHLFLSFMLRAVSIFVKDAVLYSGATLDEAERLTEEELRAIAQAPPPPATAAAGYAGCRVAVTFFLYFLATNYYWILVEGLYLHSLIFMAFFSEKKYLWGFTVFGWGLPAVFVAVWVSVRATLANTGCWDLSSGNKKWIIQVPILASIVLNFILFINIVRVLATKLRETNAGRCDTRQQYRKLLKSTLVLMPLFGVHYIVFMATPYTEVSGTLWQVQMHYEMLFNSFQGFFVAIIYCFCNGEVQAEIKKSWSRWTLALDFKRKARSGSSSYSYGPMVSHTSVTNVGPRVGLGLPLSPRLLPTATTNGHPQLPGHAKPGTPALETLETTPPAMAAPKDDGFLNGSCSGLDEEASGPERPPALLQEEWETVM
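HEK-293-derived GP2 cells expressing PTHR1 and a GloSensor cAMP reporter, 3,000/well, plated overnight, given luciferin plus IBMX (each 0.5 mM as added) for 1 h at 37 °C, then compound for 1 h at 37 °C. Luminescence was read after 15 min at room temperature.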
GLP-1R inv ag = acts as inverse agonist at human GLP-1 receptor. P43220. HEK293 GLP-1R CRE-luciferase, luminescence, 24 h; GLP-1R form is constitutively active. Potency, µM (titrated, usually from 38.3 µM), without a hit: at the highest dose activity change, negative = inhibition, actives largely listed as inhibitors. 410,000 tested, 1.6% active. AID 624417; note: % is set by controls: 0 for no effect and ±100 for the full control effect; nearly all actives have a fitted effect of over 55% in size
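Stable HEK293 clone (constitutively active GLP-1R + cAMP-response luciferase); 200 cells/uL plated, 12 h pre-culture, compound 24 hr, 37 deg C/5% CO2; detection reagent 12 min RT; luminescence.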
GLP1R ag = GLP-1 receptor (human) agonism; P43220; HEK293 GLP-1R CRE-luciferase, luminescence, 4-6 h; cells express a hypersensitive GLP-1R form; Potency, µM (highest dose often 45.6 µM), for inactives: at the top dose activation, usual class: activators; 380,000 tested, 0.007% active; AID 624172; note: % of control where 0% means no effect
GLP1R cytotox = cytotoxicity in counter-screen for GLP-1R inverse agonists; HEK293 cAMP-luciferase reporter cells, luminescence, 24 h; 410,000 tested, 0.13% active; Potency, µM (doses to about 38.3 µM), without a hit: top-dose activity change, negative = inhibition, hits mostly inhibitors;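 note: loss of luciferase light is scored as toxicity; % is set by controls: 0 for no effect and ±100 for the full control effect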
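Quantitative HTS format, 1536 wells, 200 cells/uL seeded. Compounds: 23 nL, 24 h, 37 °C. Detection: luciferase reagent, luminescence at 12 min RT; decreased signal taken as cytotoxic.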
* hit, by the source's call; i = inactive; ? = inconclusive; . = not tested or not shown; [ ] = remark or other dose. This is a sample that favours compounds with a hit; in the whole collection about 1.7% have one here. Calls come from the whole dose curve; as a rule, active = well fitted curve in the direction sought with a large enough effect; inconclusive = small, poorly fitted or top-dose-only effect, or another doubt; inactive = no such curve, though single readings can be large; an effect the other way counts as inactive or inconclusive. Potency is the fitted concentration of half-maximal effect.

SMILES | PTHR1 agonist | GLP-1R inv ag | GLP1R ag | GLP1R cytotox
CNCCCN1c2ccccc2CCc2ccccc21 | i | 4µM* | -2% | -10%
CCc1cccc(NC(=O)c2ccc(NC(=O)N3CCSc4ncccc43)cc2)c1 | -32% | -6% | . | -10%
COC(=O)C1=C(c2ccc(OCc3ccccc3)cc2)C[C@@H]2CC[C@H]1N2C(=O)NC1CCN(Cc2ccccc2)CC1 | -8% | 7.9µM* | 7% | ?
O=C1[O][Sb-]23[O]C(=O)C([O]2)C2[O][Sb-]4([O]C(=O)C([O]4)C1[O]3)[O]C2=O | . | . | 2% | .
CC1(C)CC/C(=C\c2ccc(Cl)cc2)C1(O)Cn1cncn1 (stereo not given) | . | . | 5%[96 µM] | .
CCCCC[C@@H]1CCCCC[C@@H](O)C[C@@H](O)[C@H](O)/C=C/C(=O)O1 | -14% | -5% | 1% | 2%
C=C1C(=O)O[C@@H]2C[C@@H](C)[C@@H]3C=CC(=O)[C@@]3(C)[C@@H](O)[C@H]12 | -54% | 2.5µM* | -10% | ?
COc1nc(NC2CCCCC2)nc(NC(C)(C)C)n1 | -26% | ? | ? | 4%
O=C(c1ccc2c(c1)N(Cc1c(F)cccc1Cl)C(=O)c1ccccc1S2)N1CCC2(CC1)OCCO2 | -19% | ? | 1% | -10%
CC(C)c1c(CN(C)[C@@H](C)Cc2ccccc2)n(C)n(-c2ccccc2)c1=O | . | . | 11%[19.8 µM] | .
COc1cc(CC(C)N)c(OC)cc1C (stereo not given) | . | . | -1%[110 µM] | .
Cc1c(N)nc([C@@H](CC(N)=O)NC[C@H](N)C(N)=O)nc1C(=O)N[C@H](C(=O)N[C@H](C)[C@H](O)[C@H](C)C(=O)N[C@@H](C(=O)NCCc1nc(-c2nc(C(=O)NCCC[S+](C)C)cs2)cs1)[C@H](C)O)[C@H](O[C@@H]1O[C@@H](CO)[C@@H](O)[C@H](O)[C@@H]1O[C@H]1O[C@H](CO)[C@H](O)[C@H](OC(N)=O)[C@@H]1O)c1cnc[nH]1 | . | . | -6% | .
COc1cccc(CNC(=O)c2cc3c(-c4ccccc4F)nn(C)c3s2)c1 | i | ? | . | -3%
CCN(CC)C(=O)c1ccc(NC(=O)COc2ccc(-c3nn(C)c(=O)c4ccccc34)cc2)cc1 | -32% | 141% | 13% | 7%
COc1ccccc1N1CCN(Cc2ccc(Br)cc2)CC1 | -37% | 10µM* | 7% | 2%
CCCCc1nc2ccccc2c(=O)n1-c1cccc(OC)c1 | i | ? | . | 0%
CCC(=O)OC1[C@@H](N2CCCCC2)C[C@H]2[C@@H]3CC[C@H]4C[C@H](OC(C)=O)[C@@H](N5CCCCC5)C[C@]4(C)[C@H]3CC[C@]12C (stereo not given in full) | . | . | 0% | .
Cc1ccc(S(=O)(=O)N2CCC(C(=O)OCc3ccccc3)CC2)cc1C | -76% | 10µM* | 13% | -11%
COc1ccc(CNS(=O)(=O)c2cc3c(cc2C)N(C)CCO3)cc1 | i | 7.9µM* | 7% | 12%
O=C(Nc1cccc(Cl)c1)c1cc(S(=O)(=O)NCCc2ccc(Cl)cc2)ccc1F | i | 5.6µM* | -3% | ?
CN1C2CCC1CC(OC(=O)c1ccc([N+](=O)[O-])cc1)C2 (stereo not given) | i | 4µM* | -4% | 7%
CC(C)(C)C(=O)OC1=CN(Cc2ccccc2)S(=O)(=O)c2ccccc21 | -43% | 3% | . | 7%
CCOc1ccc(CN(CCc2ccc3c(c2)OCO3)Cc2cc(OC)ccc2O)cc1 | -36% | ? | . | -2%
CC[n+]1c(-c2ccccc2)c2cc(N)ccc2c2ccc(N)cc21 | i | 5.6µM* | -30% | ?
CSc1cccc(CNC(=O)C2CCC(=O)N(Cc3cccc(C(F)(F)F)c3)C2)c1 (stereo not given) | -11% | ? | -3% | -3%
O=C(C1CCN(c2ncnc3c2nc2n3CCCCC2)CC1)N1CCN(c2cccc(Cl)c2)CC1 | -45% | 8.9µM* | -2% | ?
CCCCCCC[n+]1ccc(-c2cc[n+](CCCCCCC)cc2)cc1 | -22% | -27% | 1% | -10%
COC(=O)C1=C(c2ccc(OC(F)(F)F)cc2)C[C@@H]2CC[C@H]1N2C(=O)NCc1ccc(F)cc1 | -12% | ? | 0% | -9%
COc1ccc(N=C2S/C(=C\c3ccc(Cl)c([N+](=O)[O-])c3)C(=O)N2CCN(C)C)cc1 | -93% | ? | -4% | 11µM*
